The record followed here is PubChem BioAssay.

Inconclusive results are not listed. Calls of active or inactive are those of the source.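 The calls were made as follows, unless noted: active = viability increase at or above a cutoff of the median across tested compounds plus 3 SD (cut at about 8.5% in these data, passing the limit was not always enough); inconclusive = some gains above the cutoff, reason not given; inactive = the rest.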

The nature of assay [1]: Her2 expression decrease, cell viability multiplex – SKBR3 breast tumor cells, AlphaScreen, ATP viability, primary screen (AID 461;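 active = Her2 level under about 52% in both replicate screens, with viability over 70% of control, limit read from the data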;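 as to Her2 level: lower value means less Her2 protein in the cells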;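 as to viability: percent of carrier control wells set as 100% viability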). To be noted: SKBR3 Her2 protein level, 18-24 h, measured here: SKBR3 viability, ATP luminescence, at 10 µM. Background: Alpha assays give light when donor and acceptor beads are brought close together.
Assay [2] has as its target Receptor tyrosine-protein kinase erbB-2 (Homo sapiens) (UniProt P04626). Described as above. Particulars: 18-24 h, at 10 µM, stronger effect = lower value.
Assay [3] can be described thus: reduced viability of SK-BR-3 breast cancer cells – cell-based, 24 h, human, pilot screen (AID 572;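 active = viability at or below 10% of carrier control in both of two separate runs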;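 also: compound exposure lasted between 18 and 24 h rather than exactly 24 h; 100% = carrier-treated control wells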). To be noted: SK-BR-3 viability, CellTiter-Glo luminescence, at 10 µM, stronger effect = lower value.
Assay [4] is described as follows: HUVEC growth inhibition – cell-based, human, primary screen (AID 575;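 active = viability at or below 30% in both replicate assays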;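 also: 100% = median of untreated cell wells with 0.1% DMSO on each plate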). Particulars: HUVEC proliferation, CellTiter-Glo luminescence, 72 h; at 10 µM; stronger effect = lower value. On the technique in general: In ATP-based viability assays light output follows the ATP content of the culture.
The nature of assay [5]: H69AR cell proliferation blockers – human, duplicate replicates, primary screen (AID 580;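 active = viability at or under a set limit in both replicates, limit being median viability minus 3 SD, cut at about 48% in these data, passing the limit was not always enough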;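 also: 100% = mean luminescence of untreated wells and 0% = no signal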). To be noted: H69AR lung tumor cells viability, ATP luminescence, 72 h; at 10 µM; stronger effect = lower value.
Assay [6] in a line: MRP1 drug-resistance reversers in H69AR cells – cell-based, doxorubicin co-treatment, pilot screen (AID 601;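 active = viability loss from added drug above about 55%, and viability with drug at most 40%, in both replicates, limit read from the data, passing the limit was not always enough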). Particulars: CellTiter-Glo, 72 h, at 10 µM; for differential viability (reversal): stronger effect = higher value.
The nature of assay [7]: yeast transport mutant growth inhibition pilot in 384-well plates, post-Golgi transport modulator project (AID 636; in the data active = inhibition above about 31%). Particulars: absorbance 615 nm, about 18 h, stronger effect = higher value.
Assay [8] in a line: growth suppression of yeast trafficking mutant, preliminary HTS, modulators of trafficking downstream of Golgi apparatus project, 1536-format plate, OD 615 nm (AID 637; in the data active = inhibition above about 30%). Particulars: yeast transport mutant growth, absorbance 615 nm, 18 h; stronger effect = higher value.
A short description of assay [9]: S. cerevisiae growth inhibition in permissive medium (OD615), pilot counter-assay for S. cerevisiae lifespan shortening project, permissive growth control (AID 705;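 active = growth inhibition above 25% in both replicates, a cutoff set 3 SD above the mean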). Particulars: OD615, 24 h, at 10 µM, stronger effect = higher value.
Assay [10] in a line: S. cerevisiae growth inhibition in restrictive medium, OD615, pilot screen, restrictive growth control, yeast lifespan reduction project (AID 706;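 active = growth inhibition above a set limit, 3 SD over mean compound inhibition, in both replicates, cut at about 43% in these data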;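 also: modified DeaD lifespan yeast strain shifted to restrictive glucose medium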). Particulars: OD615, 48 h, at 10 µM, stronger effect = higher value.
A short description of assay [11]: doxorubicin toxicity protection in MRP-1 cells – H69AR cells, CellTiter-Glo, duplicate, MRP-1 activator project, pilot screen (AID 807).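 Also: compound pretreatment 18-22 h then 72 h combined with doxorubicin; 0% = doxorubicin alone and 100% = vehicle without doxorubicin.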 To be noted: H69AR viability with doxorubicin, CellTiter-Glo luminescence; at 10 µM; stronger effect = higher value.
Assay [12] can be described thus: viability of HCT116 without oncogenic beta-catenin – human colon tumor cells, pilot screen (AID 823;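 active = cell viability at or below a set limit in both duplicate runs, the limit being the all-compound median minus 4 SD, cut at about 23% in these data, passing the limit was not always enough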;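 also: 0% = wells killed by 20 µM Hyamine and 100% = untreated DMSO cell wells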). Particulars: HCT116 beta-catenin knockout viability, CellTiter-Glo, 60 h; at 10 µM; stronger effect = lower value.
Assay [13] in a line: viability of PTEN-null HCT116 cells – cell-based, HCT116 clonal line, CellTiter-Glo, pilot screen (AID 824;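 active = viability at or below 27.92% in each of two runs, the all-compound median minus 4 SD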;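 also: 0% = 20 µM Hyamine control and 100% = vehicle cell control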). To be noted: HCT116 PTEN-deleted viability, 60 h, at 10 µM, stronger effect = lower value.
A short description of assay [14]: RAM pathway blockade in budding yeast – dse1pr::URA3 reporter, 5-FOA selection, pilot screen (AID 869;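 active = inhibition over a set limit, the all-compound mean plus 3 SD, in both replicate runs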;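 also: 0% = DMSO wells with no growth and 100% = 10 µM 1-NA-PP1 with full growth; RAM network block rescues cells from 5-FOA so hits raise OD615 growth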). To be noted: S. cerevisiae dse1pr::URA3 5-FOA growth, OD615, 2 d; at 10 µM; stronger effect = higher value; strain carries analog-sensitive mutant Cbk1 kinase.
The nature of assay [15]: RAM signaling pathway blockade in yeast – S. cerevisiae, Pdr1DBD-CYC8 efflux-inhibited sensitized strain, primary screen (AID 1298;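 active = RAM network inhibition above 8.4% in each of two replicates, 3 SD over the compound average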;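 also: 0% = DMSO untreated cells without growth and 100% = 10 µM 1-NA-PP1 full growth; higher means more yeast growth rescued from 5-FOA killing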). Particulars: S. cerevisiae cbk1-as DSE1-URA3 strain, 5-FOA growth OD615, 2 d; at 50 µM; stronger effect = higher value.
The mark [16] stands for this setting: H69AR cells + 2 uM doxorubicin, measured here: viability with 2 uM doxorubicin, stronger effect = lower value.
[17] abbreviates: H69AR cells, compound alone cytotoxicity.

Sequence of Receptor tyrosine-protein kinase erbB-2 (Homo sapiens) (P04626 whole entry, looked up): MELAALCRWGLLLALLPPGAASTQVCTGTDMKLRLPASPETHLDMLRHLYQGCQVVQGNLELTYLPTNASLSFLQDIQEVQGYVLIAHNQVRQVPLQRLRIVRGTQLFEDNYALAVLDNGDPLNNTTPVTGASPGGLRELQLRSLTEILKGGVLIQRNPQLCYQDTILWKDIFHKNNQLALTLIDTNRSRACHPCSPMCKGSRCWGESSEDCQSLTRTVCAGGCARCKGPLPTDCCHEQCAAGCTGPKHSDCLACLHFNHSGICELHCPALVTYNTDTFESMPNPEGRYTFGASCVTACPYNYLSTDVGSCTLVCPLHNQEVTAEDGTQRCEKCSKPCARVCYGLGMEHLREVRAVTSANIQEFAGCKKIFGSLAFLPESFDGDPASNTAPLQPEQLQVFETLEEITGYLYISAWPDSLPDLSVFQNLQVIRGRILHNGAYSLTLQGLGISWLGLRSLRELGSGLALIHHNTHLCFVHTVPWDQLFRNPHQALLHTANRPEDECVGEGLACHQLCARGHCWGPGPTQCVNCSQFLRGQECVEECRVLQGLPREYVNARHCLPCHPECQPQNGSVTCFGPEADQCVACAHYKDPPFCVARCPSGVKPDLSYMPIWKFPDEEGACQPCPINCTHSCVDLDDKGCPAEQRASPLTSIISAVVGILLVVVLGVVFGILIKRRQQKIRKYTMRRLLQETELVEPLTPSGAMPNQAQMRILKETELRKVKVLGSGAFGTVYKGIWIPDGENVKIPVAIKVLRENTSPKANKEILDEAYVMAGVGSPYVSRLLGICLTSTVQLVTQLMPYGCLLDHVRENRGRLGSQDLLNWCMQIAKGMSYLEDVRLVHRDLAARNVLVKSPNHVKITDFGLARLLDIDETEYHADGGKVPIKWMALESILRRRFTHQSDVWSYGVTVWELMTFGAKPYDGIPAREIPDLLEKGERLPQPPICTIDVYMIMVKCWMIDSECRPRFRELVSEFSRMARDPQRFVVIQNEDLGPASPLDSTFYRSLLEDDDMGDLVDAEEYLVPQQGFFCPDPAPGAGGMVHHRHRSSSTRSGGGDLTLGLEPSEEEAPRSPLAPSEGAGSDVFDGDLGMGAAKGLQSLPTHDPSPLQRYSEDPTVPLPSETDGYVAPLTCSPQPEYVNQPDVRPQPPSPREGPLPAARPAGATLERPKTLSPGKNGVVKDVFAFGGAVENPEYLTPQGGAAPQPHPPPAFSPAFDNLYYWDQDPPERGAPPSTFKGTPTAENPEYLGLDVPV

By viability is commonly meant a read-out of living cells in per cent, often relative to untreated cells. In general, inhibition refers to the drop in the measured response relative to a control, in per cent. In the case of `CCCC(=O)Nc1cc(C)c2c(=O)oc3ccccc3c2n1`, the viability is 87% in assay [1]; 87% (inactive) in assay [3]; 63.6% (inactive) in [4]; 77.6% (inactive) in assay [5]; 98% in assay [6] (setting [16]); 77.6% in assay [6] (setting [17]). In addition, the viability in [12] was 82.5% (inactive); in assay [13], 86.1% (inactive). Further, the Her2 level in assay [2] is 94.5% (inactive). Moreover, the differential viability (reversal) in assay [6] (H69AR cells + 2 uM doxorubicin) was -20.4% (inactive). Besides, the inhibition was -0.4% (inactive) in assay [7], 0.33% (inactive) in assay [8] and 1.65% (inactive) in assay [14]. The results for the growth inhibition in assay [9] and in assay [10] were -11.5% (inactive) and 3.23% (inactive), respectively. Moreover, in assay [11], the viability increase is -4.74% (inactive). Besides, the RAM network inhibition in assay [15] was 8.68% (inactive).
Turning to `COc1cccc(C(=O)Nc2cc(C)c3c(=O)oc4ccccc4c3n2)c1`, the viability in [1] is 80.5%; in assay [3], 80.5% (inactive); in assay [4], 57.6% (inactive); in [5] it was 81.9% (inactive); in assay [6] (setting [16]) it was 101%; in assay [6] (setting [17]) it was 81.9%. Also, the figures for the viability in assay [12] and in assay [13] were 85.2% (inactive) and 81.7% (inactive), respectively. For the same compound, the Her2 level in assay [2] was 62.5% (inactive). For the same compound, in assay [6] (H69AR cells + 2 uM doxorubicin), the differential viability (reversal) is -19.4% (inactive). In addition, the inhibition in [7] is -6.53% (inactive); in [8], -4.67% (inactive); in assay [14], 2.74% (inactive). The values for the growth inhibition in assay [9] and in assay [10] were -1.54% (inactive) and -1.12% (inactive), respectively. In addition, in assay [11], the viability increase was 3.07% (inactive). Moreover, the RAM network inhibition in assay [15] is 4.69% (inactive).
As for `Cc1c(NC(=O)c2noc3c2CCc2ccccc2-3)c(=O)n(-c2ccccc2)n1C`, the viability was 95.5% in assay [1]; 95.5% (inactive) in assay [3]; 102% (inactive) in assay [4]; 99.7% (inactive) in assay [5]; 105% in assay [6] (setting [16]); 99.7% in [6] (setting [17]). For the same compound, the values for the viability in assay [12] and in assay [13] were 101% (inactive) and 102% (inactive), respectively. Moreover, the Her2 level in assay [2] was 97.5% (inactive). Besides, the differential viability (reversal) in [6] (H69AR cells + 2 uM doxorubicin) is -5.54% (inactive). The inhibition was -5.73% (inactive) in assay [7], -7.21% (inactive) in [8] and 1.05% (inactive) in assay [14]. Also, the growth inhibition in assay [9] was -3.5% (inactive); in assay [10], 6.45% (inactive). In addition, the viability increase in [11] is -0.3% (inactive). Moreover, the RAM network inhibition in assay [15] was 4.92% (inactive).
For `O=C(Nc1ccccc1)c1cnc2n(c1=O)CCS2`, the viability was 92.5% in assay [1]; 92.5% (inactive) in assay [3]; 101% (inactive) in assay [4]; 91.1% (inactive) in [5]; 93.5% in [6] (setting [16]); 91.1% in assay [6] (setting [17]). Moreover, the viability in assay [12] was 104% (inactive); in assay [13] it was 97.2% (inactive). For the same compound, the Her2 level in assay [2] was 88% (inactive). For the same compound, the differential viability (reversal) in [6] (H69AR cells + 2 uM doxorubicin) was -2.48% (inactive). Further, the inhibition in assay [7] was -4.8% (inactive); in [8], -0.49% (inactive); in assay [14], 1.94% (inactive). The results for the growth inhibition in assay [9] and in [10] were -8.84% (inactive) and 5.01% (inactive), respectively. Further, the viability increase in [11] was -0.69% (inactive). In addition, the RAM network inhibition in assay [15] was 2.15% (inactive).
On to `O=C(CN1C(=O)c2ccccc2S1(=O)=O)NCc1ccccc1Cl`, for which the viability was 90.5% in [1]; 90.5% (inactive) in assay [3]; 99% (inactive) in [4]; 89.3% (inactive) in [5]; 82.9% in [6] (setting [16]); 89.3% in assay [6] (setting [17]). Moreover, the viability is 102% (inactive) in assay [12] and 100% (inactive) in assay [13]. In addition, the Her2 level in assay [2] is 108% (inactive). The differential viability (reversal) in [6] (H69AR cells + 2 uM doxorubicin) is 6.38% (inactive). For the same compound, the inhibition was -2.05% (inactive) in [7], -2.17% (inactive) in assay [8] and 0.125% (inactive) in assay [14]. For the same compound, the growth inhibition in [9] was -8.21% (inactive); in [10], -12.6% (inactive). For the same compound, the viability increase in assay [11] is -0.47% (inactive). Besides, the RAM network inhibition in [15] is 4.41% (inactive).
